{
  "source": "PubChem BioAssay (NCI)",
  "note": "This is part of a sample that, as a whole, favours compounds with a hit. Of some 83,000 tested, about 20% had one in any assay.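 In brief: 96-well plates, 48 h treatment, single concentration, percent growth endpoint.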 Calls of active or inactive are those of the source. How the source made its calls: active means growth percent below 10; inactive means the rest.",
  "data": [
    {"system": "SK-OV-3 ovarian", "test": "NCI-60 one-dose screen, 48 h (100 = growth as untreated, 0 = no growth, -100 = all killed)", "conditions": "10 µM unless noted", "values": [
      {"smiles": "COCCOc1cc2ncnc(N3CCN(c4ncc(S(=O)(=O)N5CCCCC5)cn4)CC3)c2cc1OCCOC", "growth": "123% (inactive)"},
      {"smiles": "COC(=O)[C@]1(C)CCC[C@]2(C)[C@H]3C[C@H]4C(C(C)C)=C[C@]3(CC[C@H]21)[C@@H]1C(=O)CC[C@H](OCCC#N)[C@@H]14", "growth": "109% (inactive)"},
      {"smiles": "O=C(O)CCN1C(=O)/C(=C/C(Cl)=C/c2ccccc2)SC1=S", "growth": "94% (inactive)"},
      {"smiles": "O=C(/C=C/c1cccc(Cl)c1)c1ccc(Nc2nc(Nc3ccc(F)cc3)nc(Nc3ccc(Cl)cc3)n2)cc1", "growth": "131% (inactive)"},
      {"smiles": "CC(C)(Sc1cc(C(C)(C)C)c(O)c(C(C)(C)C)c1)Sc1cc(C(C)(C)C)c(OC(=O)CCCC(=O)O)c(C(C)(C)C)c1", "growth": "91.6% (inactive)"},
      {"smiles": "Fc1cc2c(cc1Cl)N(c1ncnc3ccc(-c4ccc5n[nH]nc5c4)cc13)CC2", "growth": "95.6% (inactive)"},
      {"smiles": "CCSC(SCC)c1ccc(Cl)cc1", "growth": "101% (inactive)"},
      {"smiles": "O=C(Nc1nc2ccc(C(=O)N3CCN(/C=C/c4ccccc4)CC3)cc2s1)c1ccc(NCCc2ccccc2)c([N+](=O)[O-])c1", "growth": "62.9% (inactive)"},
      {"smiles": "O=S(=O)(Nc1cc(F)cc(Cl)c1)c1ccc(-c2cnc(C3CC3)o2)cc1", "growth": "44.2% (inactive)"},
      {"smiles": "COC(=O)c1c(C)nc(C)c2c1C(=O)C(Br)=C(NCc1ccccc1)C2=O", "growth": "109% (inactive)"},
      {"smiles": "COc1cc2c(c(OC)c1OC)CCC(c1cccc(C(=O)Nc3ccc(C#N)cc3)c1)O2", "note": "(stereo not given)", "growth": "73.2% (inactive)"},
      {"smiles": "O=C1c2ccccc2-c2c1c1c(=O)[nH]c3ccccc3c1n2Cc1ccccc1", "growth": "76.3% (inactive)"},
      {"smiles": "O=C1c2c(c3c4ccccc4[nH]c3c3ccc4ccccc4c23)C(=O)N1CCN1CCNCC1", "growth": "107% (inactive)"},
      {"smiles": "CC(C)=CCCC(C)c1ccc(C)c2c1OCN(CCCCCO)C2", "note": "(stereo not given)", "growth": "88.8% (inactive)"},
      {"smiles": "COc1ccc(/C=N/NC(=O)c2ccc(-n3cc(-c4ccccc4)nn3)cc2)cc1OC", "growth": "99.3% (inactive)"},
      {"smiles": "CCN(CC)S(=O)(=O)c1ccc(S(=O)(=O)N2CCC[C@@H](C(=O)N3CCN(c4nc(C(C)C)no4)CC3)C2)cc1", "growth": "87.3% (inactive)"},
      {"smiles": "Cc1cc(N2CCN(CC(=O)Nc3ccc4c(ccn4C)c3)CC2)nc(N2CCCCCC2)n1", "growth": "84.4% (inactive)"},
      {"smiles": "COc1ccc(Nc2ncc(Br)c(NCCCNC(=O)c3cccs3)n2)cc1", "growth": "49.2% (inactive)"},
      {"smiles": "NC(=O)C(=O)c1ccccc1NC=O", "growth": "97.4% (inactive)"},
      {"smiles": "N#Cc1ccc2c(c1)C(=O)c1c-2n(CCCN)c(=O)c2cc([N+](=O)[O-])ccc12", "growth": "-100% (active)"},
      {"smiles": "c1ccc(Cn2cc3c(c2)-c2oncc2CC3)cc1", "growth": "13.5% (inactive)"},
      {"smiles": "O=C(CSC(=S)n1cnnc1)NC(=O)c1ccccc1", "growth": "105% (inactive)"},
      {"smiles": "O=C1/C(=C\\c2ccc3nccnc3c2)SC(=S)N1CCc1ccc(O)cc1", "growth": "113% (inactive)"},
      {"smiles": "COc1c(B(O)O)cccc1-c1nc2c(F)cc3[nH]ncc3c2c2c1CCCC2", "growth": "18.2% (inactive)"},
      {"smiles": "COc1c(B(O)O)cccc1-c1cc(C)c2c(ccc3[nH]ncc32)n1", "growth": "59.3% (inactive)"},
      {"smiles": "CSc1nnc(-c2cc3c([nH]c4ccccc43)c(-c3cccc(O)c3)n2)n1-c1ccccc1", "growth": "47.4% (inactive)"},
      {"smiles": "C=C1C(=O)O[C@H]2[C@H]1CC/C(Cn1cc(-c3ccccc3)nn1)=C\\CC[C@@]1(C)O[C@@H]21", "growth": "107% (inactive)"},
      {"smiles": "C=C(CBr)[C@@H]1CC[C@]2(C(=O)O)CC[C@]3(C)[C@H](CC[C@@H]4[C@@]5(C)CCC(=O)C(C)(C)[C@@H]5CC[C@]43C)[C@@H]12", "growth": "121% (inactive)"},
      {"smiles": "CCNCCNc1cc(C2CCCCC2)c(C#N)c2nc3ccccc3n12", "growth": "28.2% (inactive)"},
      {"smiles": "COc1cc2c(c(OC)c1OC)CCC(c1cccc(C(=O)Nc3cccc(Cl)c3)c1)O2", "note": "(stereo not given)", "growth": "64.9% (inactive)"},
      {"smiles": "CCCCCCCC[C@@H]1N[C@@H](C(=O)OC)Cc2c1[nH]c1ccccc21", "growth": "101% (inactive)"},
      {"smiles": "CC(=O)Oc1ccc(/C(=C(\\C)c2ccc(Cl)cc2)c2ccc(OCCN3CCCCC3)cc2)cc1", "growth": "54.6% (inactive)"},
      {"smiles": "COc1ccc2cc1Oc1ccc(cc1)C[C@H]1c3c(cc4c(c3Oc3cc5c(cc3OC)CCN(C)[C@@H]5C2)OCO4)CCN1C", "growth": "110% (inactive)"},
      {"smiles": "CC(=O)c1c(C)nc2ccccc2c1/C=C/c1ccc(F)cc1", "growth": "100% (inactive)"},
      {"smiles": "CN(/C(N)=N/N=C/c1c2ccccc2cc2ccccc12)C1CCCCC1", "growth": "66% (inactive)"},
      {"smiles": "CCOC(=O)n1ccn(C)c1=S", "growth": "85.3% (inactive)"},
      {"smiles": "Cc1cn(-c2cc(NC(=O)c3cncc(C#Cc4cnc(N)c5ncccc45)c3)cc(C(F)(F)F)c2)cn1", "growth": "106% (inactive)"},
      {"smiles": "O=C(Cn1cc(CSc2nc3ccccc3o2)nn1)Nc1ccc(F)cc1F", "growth": "124% (inactive)"},
      {"smiles": "Cc1c2cnccc2c(C)c2c1c1cc(C#N)ccc1n2C", "growth": "-3.17% (active)"},
      {"smiles": "CNC(=O)c1ccccc1Oc1nc(Nc2cc(OC)c(OC)c(OC)c2)ncc1Br", "growth": "70.1% (inactive)"}
    ]}
  ]
}
